Laboratory results as given in the supplement of paper PMC10849652.
Of roughly 7,900 targets only a part is listed; those with a hit were picked by preference. About 0.6% of all pairs of compound and target were hits. Unmarked numbers belong to inactive results.

How the values were obtained:
Assay in all cases: log2 fold change, soluble protein after heating vs DMSO (PISA); higher = thermal stabilisation; K562 cells, 10 uM, 30 min; active = over 0.2 and 3.5 SD of the protein, either way, in both replicates (recomputed)
[1] = compound: CC[C@@H]1C(=O)N(C)c2cnc(Nc3ccc(C(=O)NC4CCN(C)CC4)cc3OC)nc2N1C1CCCC1
Summary of the method: (§1)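 Soluble protein was quantified by TMTpro 16plex LC-MS/MS after channel sums were equalised. It was obtained as the supernatant after 21,000xg for 90 min from pooled aliquots of K562 cells (2×10^6 cells/mL, 10 μM compound, 30 min) heated for 3 min across 48°C-58°C and extracted in PBS with 0.5% NP-40 at 4°C. Thermal stability values are relative to control samples and come from duplicates. They are given as log2 fold changes.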

volasertib = compound: CC[C@@H]1C(=O)N(C)c2cnc(Nc3ccc(C(=O)N[C@H]4CC[C@H](N5CCN(CC6CC6)CC5)CC4)cc3OC)nc2N1C(C)C [volasertib]
Summary of the method: as §1

[2] = compound: CC[C@H](C)N1C=C(C2=C(C=C(C=C21)C3=CN=C(C=C3)N4CCNCC4)C(=O)NCC5=C(C=C(NC5=O)C)C)C
Summary of the method: as §1

epoxomicin = compound: CC[C@H](C)[C@@H](C(=O)N[C@@H]([C@@H](C)O)C(=O)N[C@@H](CC(C)C)C(=O)[C@]1(CO1)C)NC(=O)[C@H]([C@@H](C)CC)N(C)C(=O)C [epoxomicin]
Summary of the method: as §1

[3] = compound: CCn1cc(-c2ccnc3[nH]c(-c4cccc(CN(C)C)c4)cc23)c(-c2ccc(NC(=O)N(C)C)cc2)n1
Summary of the method: as §1

[4] = compound: CN(C)CC(=O)Nc1ccc2[nH]c(=O)c3ccccc3c2c1
Summary of the method: as §1

rosiglitazone = compound: CN(CCOC1=CC=C(C=C1)C[C@H]2C(=O)NC(=O)S2)C3=CC=CC=N3 (racemic) [rosiglitazone]
Summary of the method: as §1

[5] = compound: CN1C2=C(C3=C1C(=O)N(N=C3)CC4=CC(=CC=C4)N)SC(=C2)S(=O)C
Summary of the method: as §1

[6] = compound: CN1CCC(CNc2ccc3ncc(-c4cccc(OC(F)(F)F)c4)n3n2)CC1
Summary of the method: as §1

saracatinib = compound: CN1CCN(CCOc2cc(OC3CCOCC3)c3c(Nc4c(Cl)ccc5c4OCO5)ncnc3c2)CC1 [saracatinib]
Summary of the method: as §1

sotrastaurin = compound: CN1CCN(c2nc(C3=C(c4c[nH]c5ccccc45)C(=O)NC3=O)c3ccccc3n2)CC1 [sotrastaurin]
Summary of the method: as §1

alvocidib = compound: CN1CC[C@H](c2c(O)cc(O)c3c(=O)cc(-c4ccccc4Cl)oc23)[C@H](O)C1 [alvocidib]
Summary of the method: as §1

Tubastatin A = compound: CN1CCc2c(c3ccccc3n2Cc2ccc(C(=O)NO)cc2)C1 [Tubastatin A]
Summary of the method: as §1

defactinib = compound: CNC(=O)c1ccc(Nc2ncc(C(F)(F)F)c(NCc3nccnc3N(C)S(C)(=O)=O)n2)cc1 [defactinib]
Summary of the method: as §1

rucaparib = compound: CNCc1ccc(-c2[nH]c3cc(F)cc4c3c2CCNC4=O)cc1 [rucaparib]
Summary of the method: as §1

[7] = compound: CNc1nc(-c2ccc3c(N)n[nH]c3c2)cc(N2C[C@@H](C(=O)NC3CCCCC3)CC[C@H]2C)n1
Summary of the method: as §1

encorafenib = compound: COC(=O)N[C@@H](C)CNc1nccc(-c2cn(C(C)C)nc2-c2cc(Cl)cc(NS(C)(=O)=O)c2F)n1 [encorafenib]
Summary of the method: as §1

[8] = compound: COC(=O)[C@H](CCSC)NC(=O)C1=C(C=C(C=C1)NC[C@H](CS)N)C2=CC=CC=C2
Summary of the method: as §1

[9] = compound: CCn1c(C(=O)N(C2CC2)C2CC2)cc2c3c(ncn3C)c(Nc3cc(C)n(C)n3)nc21
Summary of the method: as §1

[10] = compound: CNC(=O)C1=CC=CC=C1NC2=NC(=NC=C2Cl)NC3=C(C=C(C=C3)N4CCOCC4)OC
Summary of the method: as §1

## ABITRAM (UniProt Q9NX38)
UniProt Q9NX38, sequence (Q9NX38 whole entry, looked up): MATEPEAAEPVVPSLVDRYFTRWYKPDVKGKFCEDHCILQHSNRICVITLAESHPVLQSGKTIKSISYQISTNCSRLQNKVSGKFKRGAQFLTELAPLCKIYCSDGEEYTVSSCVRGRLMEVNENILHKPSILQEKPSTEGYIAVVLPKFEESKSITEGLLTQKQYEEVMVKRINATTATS
[1]
  log2 fold change: 0.033
volasertib
  log2 fold change: -0.11
[2]
  log2 fold change: 0.088
epoxomicin
  log2 fold change: 0.055
[3]
  log2 fold change: 0.137
[4]
  log2 fold change: 0.051
rosiglitazone
  log2 fold change: 0.139
[5]
  log2 fold change: -0.034
[6]
  log2 fold change: -0.093
saracatinib
  log2 fold change: 0.035
sotrastaurin
  log2 fold change: -0.188
alvocidib
  log2 fold change: -0.107
Tubastatin A
  log2 fold change: -0.007
defactinib
  log2 fold change: -0.164
rucaparib
  log2 fold change: -0.041
[7]
  log2 fold change: -0.243
encorafenib
  log2 fold change: 0.025
[8]
  log2 fold change: -0.049

## ACOX3 (UniProt O15254)
UniProt O15254, sequence (O15254 whole entry, looked up): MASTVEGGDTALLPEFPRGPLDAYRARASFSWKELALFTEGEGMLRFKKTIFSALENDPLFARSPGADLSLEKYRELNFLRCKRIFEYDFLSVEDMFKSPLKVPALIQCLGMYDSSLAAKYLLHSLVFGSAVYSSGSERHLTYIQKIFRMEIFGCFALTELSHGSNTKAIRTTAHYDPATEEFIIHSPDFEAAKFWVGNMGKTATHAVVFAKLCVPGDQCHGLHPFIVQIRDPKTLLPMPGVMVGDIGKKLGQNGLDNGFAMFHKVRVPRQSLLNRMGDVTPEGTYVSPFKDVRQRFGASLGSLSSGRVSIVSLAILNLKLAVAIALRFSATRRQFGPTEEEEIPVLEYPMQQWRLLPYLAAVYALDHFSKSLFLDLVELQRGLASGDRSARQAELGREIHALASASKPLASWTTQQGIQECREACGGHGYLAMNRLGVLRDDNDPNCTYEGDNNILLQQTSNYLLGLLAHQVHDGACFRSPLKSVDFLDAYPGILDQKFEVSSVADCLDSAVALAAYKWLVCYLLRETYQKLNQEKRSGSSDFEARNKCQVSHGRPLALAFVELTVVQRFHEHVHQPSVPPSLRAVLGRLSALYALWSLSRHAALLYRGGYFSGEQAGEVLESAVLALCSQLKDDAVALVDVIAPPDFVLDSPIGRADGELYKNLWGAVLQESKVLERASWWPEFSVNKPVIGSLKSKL
[1]
  log2 fold change: -0.346
volasertib
  log2 fold change: 0.028
[2]
  log2 fold change: -0.069
epoxomicin
  log2 fold change: -0.113
[9]
  log2 fold change: 0.011
[4]
  log2 fold change: -0.129
rosiglitazone
  log2 fold change: 0.044
sotrastaurin
  log2 fold change: -0.039
alvocidib
  log2 fold change: -0.097
Tubastatin A
  log2 fold change: -0.465 (active)
[10]
  log2 fold change: -0.034
defactinib
  log2 fold change: -0.063
rucaparib
  log2 fold change: -0.313
encorafenib
  log2 fold change: -0.036
[8]
  log2 fold change: 0.046

## ANGEL1 (UniProt Q9UNK9)
UniProt Q9UNK9, sequence (Q9UNK9 whole entry, looked up): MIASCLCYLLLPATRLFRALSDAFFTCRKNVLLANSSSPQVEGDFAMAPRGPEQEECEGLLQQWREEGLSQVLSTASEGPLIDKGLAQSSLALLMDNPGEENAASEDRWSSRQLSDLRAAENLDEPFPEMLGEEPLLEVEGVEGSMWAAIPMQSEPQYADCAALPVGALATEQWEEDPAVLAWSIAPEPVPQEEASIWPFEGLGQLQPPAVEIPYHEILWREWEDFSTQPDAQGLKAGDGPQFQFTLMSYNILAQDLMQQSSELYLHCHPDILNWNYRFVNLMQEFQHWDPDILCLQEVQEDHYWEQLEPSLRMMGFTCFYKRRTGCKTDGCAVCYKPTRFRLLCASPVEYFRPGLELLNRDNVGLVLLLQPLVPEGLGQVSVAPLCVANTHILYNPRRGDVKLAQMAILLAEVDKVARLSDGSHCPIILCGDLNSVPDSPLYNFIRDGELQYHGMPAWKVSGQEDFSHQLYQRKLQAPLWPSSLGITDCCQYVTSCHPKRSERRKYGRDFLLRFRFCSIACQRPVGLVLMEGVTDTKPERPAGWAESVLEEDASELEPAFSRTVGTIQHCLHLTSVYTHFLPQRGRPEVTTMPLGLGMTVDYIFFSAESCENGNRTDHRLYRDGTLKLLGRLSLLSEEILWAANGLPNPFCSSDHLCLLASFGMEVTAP
[4]
  log2 fold change: 0.038
rosiglitazone
  log2 fold change: -0.008
Tubastatin A
  log2 fold change: 0.089
defactinib
  log2 fold change: -0.076
[8]
  log2 fold change: 0.095

## AUNIP isoform 2 (UniProt Q9H7T9)
UniProt Q9H7T9, sequence (Q9H7T9 whole entry, looked up): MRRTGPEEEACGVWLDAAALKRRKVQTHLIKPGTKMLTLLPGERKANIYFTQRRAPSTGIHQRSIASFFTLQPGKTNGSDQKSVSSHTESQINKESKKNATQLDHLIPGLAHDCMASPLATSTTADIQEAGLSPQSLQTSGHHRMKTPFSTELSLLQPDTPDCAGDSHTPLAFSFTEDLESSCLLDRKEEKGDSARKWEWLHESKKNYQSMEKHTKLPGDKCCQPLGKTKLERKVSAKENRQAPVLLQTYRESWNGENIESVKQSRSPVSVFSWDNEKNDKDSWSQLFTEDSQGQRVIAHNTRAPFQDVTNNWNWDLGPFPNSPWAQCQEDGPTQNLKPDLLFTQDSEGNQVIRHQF
volasertib
  log2 fold change: -0.03
[9]
  log2 fold change: 0.013
[4]
  log2 fold change: -0.163
[5]
  log2 fold change: -0.031
saracatinib
  log2 fold change: -0.007
sotrastaurin
  log2 fold change: -0.085
alvocidib
  log2 fold change: 0.053
Tubastatin A
  log2 fold change: 0.278
[10]
  log2 fold change: 0.189
defactinib
  log2 fold change: 0.043
[7]
  log2 fold change: -0.086
[8]
  log2 fold change: 0.342

## AP2S1 (UniProt M0QZ21)
Tubastatin A
  log2 fold change: 0.335

## ATF7 isoform 6 (UniProt P17544)
UniProt P17544, sequence (P17544 whole entry, looked up): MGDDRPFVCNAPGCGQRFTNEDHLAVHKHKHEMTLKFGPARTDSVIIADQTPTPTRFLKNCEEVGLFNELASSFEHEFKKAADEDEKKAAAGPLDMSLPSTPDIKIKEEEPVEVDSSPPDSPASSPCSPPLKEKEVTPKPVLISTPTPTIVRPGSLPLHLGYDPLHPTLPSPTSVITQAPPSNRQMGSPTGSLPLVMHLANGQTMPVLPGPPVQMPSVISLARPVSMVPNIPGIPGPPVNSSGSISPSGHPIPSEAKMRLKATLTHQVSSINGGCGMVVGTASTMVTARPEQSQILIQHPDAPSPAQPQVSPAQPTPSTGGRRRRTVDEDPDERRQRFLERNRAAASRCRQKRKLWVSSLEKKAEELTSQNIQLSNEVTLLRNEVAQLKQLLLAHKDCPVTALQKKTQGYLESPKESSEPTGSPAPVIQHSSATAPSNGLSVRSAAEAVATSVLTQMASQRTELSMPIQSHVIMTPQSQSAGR
volasertib
  log2 fold change: -0.014
[2]
  log2 fold change: 0.041
epoxomicin
  log2 fold change: -0.028
[9]
  log2 fold change: 0.007
[4]
  log2 fold change: 0.03
rosiglitazone
  log2 fold change: -0.011
[5]
  log2 fold change: -0.06
saracatinib
  log2 fold change: 0.477 (active)
sotrastaurin
  log2 fold change: -0.105
alvocidib
  log2 fold change: 0.026
Tubastatin A
  log2 fold change: -0.088
[10]
  log2 fold change: -0.096
defactinib
  log2 fold change: 0.063
[7]
  log2 fold change: 0.034
[8]
  log2 fold change: -0.037

## ARL4A (UniProt P40617)
rosiglitazone
  log2 fold change: 0.063

## AP2M1 (UniProt C9JTK4)
[1]
  log2 fold change: 0.03
[2]
  log2 fold change: -0.051
epoxomicin
  log2 fold change: 0.027
[4]
  log2 fold change: -0.243
rosiglitazone
  log2 fold change: -0.016
[5]
  log2 fold change: -0.049
saracatinib
  log2 fold change: -0.109
sotrastaurin
  log2 fold change: 0.055
alvocidib
  log2 fold change: 0.203
Tubastatin A
  log2 fold change: -0.045
defactinib
  log2 fold change: -0.053
rucaparib
  log2 fold change: 0.07
[7]
  log2 fold change: -0.019
encorafenib
  log2 fold change: -0.048
[8]
  log2 fold change: 0.193

## BRAF, A0A2R8Y8E0
[2]
  log2 fold change: 0.047
[9]
  log2 fold change: -0.078
Tubastatin A
  log2 fold change: -0.084
[10]
  log2 fold change: 0.143

## BAIAP2 isoform 4 (UniProt Q9UQB8)
UniProt Q9UQB8, sequence (Q9UQB8 whole entry, looked up): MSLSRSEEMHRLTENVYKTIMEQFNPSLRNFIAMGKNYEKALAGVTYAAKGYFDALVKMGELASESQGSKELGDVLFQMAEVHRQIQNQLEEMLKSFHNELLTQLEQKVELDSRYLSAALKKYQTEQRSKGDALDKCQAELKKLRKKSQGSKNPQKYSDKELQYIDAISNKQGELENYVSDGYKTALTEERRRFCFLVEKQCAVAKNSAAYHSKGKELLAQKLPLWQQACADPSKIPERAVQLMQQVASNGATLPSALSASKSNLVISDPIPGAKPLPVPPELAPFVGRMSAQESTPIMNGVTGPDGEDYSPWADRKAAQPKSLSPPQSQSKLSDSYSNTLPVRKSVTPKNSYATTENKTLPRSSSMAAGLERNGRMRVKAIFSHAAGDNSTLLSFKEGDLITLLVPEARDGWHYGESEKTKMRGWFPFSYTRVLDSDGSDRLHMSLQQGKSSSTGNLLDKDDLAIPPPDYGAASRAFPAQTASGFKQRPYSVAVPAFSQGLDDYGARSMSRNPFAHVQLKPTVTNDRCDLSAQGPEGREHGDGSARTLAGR
sotrastaurin
  log2 fold change: 0.147
alvocidib
  log2 fold change: -0.034
Tubastatin A
  log2 fold change: 0.288

## ADD1 isoform 4 (UniProt P35611)
UniProt P35611, sequence (P35611 whole entry, looked up): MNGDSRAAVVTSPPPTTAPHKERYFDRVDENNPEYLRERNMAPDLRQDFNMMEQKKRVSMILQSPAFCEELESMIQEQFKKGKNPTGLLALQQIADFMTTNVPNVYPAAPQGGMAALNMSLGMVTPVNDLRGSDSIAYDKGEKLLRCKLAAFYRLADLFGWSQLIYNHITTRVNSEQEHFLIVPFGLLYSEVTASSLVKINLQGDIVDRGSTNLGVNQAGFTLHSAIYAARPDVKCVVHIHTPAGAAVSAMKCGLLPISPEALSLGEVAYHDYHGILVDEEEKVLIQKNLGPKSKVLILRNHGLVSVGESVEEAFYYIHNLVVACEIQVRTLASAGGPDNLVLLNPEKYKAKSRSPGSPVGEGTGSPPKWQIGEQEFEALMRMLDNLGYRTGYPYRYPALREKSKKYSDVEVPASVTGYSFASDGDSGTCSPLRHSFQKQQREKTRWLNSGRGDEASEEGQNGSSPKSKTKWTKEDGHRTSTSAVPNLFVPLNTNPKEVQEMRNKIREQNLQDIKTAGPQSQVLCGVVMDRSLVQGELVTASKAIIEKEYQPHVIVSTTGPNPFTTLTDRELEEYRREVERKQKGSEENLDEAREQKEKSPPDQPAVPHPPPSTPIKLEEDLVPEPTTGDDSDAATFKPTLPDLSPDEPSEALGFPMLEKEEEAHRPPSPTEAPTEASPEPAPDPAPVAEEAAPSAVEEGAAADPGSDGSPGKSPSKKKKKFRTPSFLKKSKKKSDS
epoxomicin
  log2 fold change: -0.431
[3]
  log2 fold change: -0.001
rosiglitazone
  log2 fold change: -0.077
[6]
  log2 fold change: 0.086
alvocidib
  log2 fold change: 0.087

## AKNA (UniProt Q7Z591)
volasertib
  log2 fold change: 0.015
[9]
  log2 fold change: 0.054
sotrastaurin
  log2 fold change: -0.017
alvocidib
  log2 fold change: -0.066
[10]
  log2 fold change: -0.074

## ARHGAP25 isoform 4 (UniProt P42331)
UniProt P42331, sequence (P42331 whole entry, looked up): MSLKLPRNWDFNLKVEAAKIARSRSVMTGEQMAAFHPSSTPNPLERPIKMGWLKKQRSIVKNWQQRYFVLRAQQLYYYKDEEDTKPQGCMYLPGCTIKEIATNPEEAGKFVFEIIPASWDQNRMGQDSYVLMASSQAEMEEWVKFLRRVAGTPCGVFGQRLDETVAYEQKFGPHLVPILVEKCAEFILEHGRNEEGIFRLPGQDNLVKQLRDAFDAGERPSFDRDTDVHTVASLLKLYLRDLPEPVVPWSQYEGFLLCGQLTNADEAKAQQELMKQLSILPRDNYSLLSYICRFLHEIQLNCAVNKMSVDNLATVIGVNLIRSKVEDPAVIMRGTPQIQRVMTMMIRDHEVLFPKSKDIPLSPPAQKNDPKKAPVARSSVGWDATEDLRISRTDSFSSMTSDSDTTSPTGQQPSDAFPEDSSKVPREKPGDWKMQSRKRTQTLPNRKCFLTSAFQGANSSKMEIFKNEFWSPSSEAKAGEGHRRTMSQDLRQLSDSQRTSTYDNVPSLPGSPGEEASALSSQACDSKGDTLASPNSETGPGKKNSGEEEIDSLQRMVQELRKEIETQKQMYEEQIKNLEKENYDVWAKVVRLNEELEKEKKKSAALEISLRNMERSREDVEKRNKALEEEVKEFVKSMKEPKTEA
[1]
  log2 fold change: -0.031
[2]
  log2 fold change: -0.031
epoxomicin
  log2 fold change: 0.083
[9]
  log2 fold change: -0.103
[3]
  log2 fold change: 0.072
[4]
  log2 fold change: 0.134
rosiglitazone
  log2 fold change: 0.088
[5]
  log2 fold change: 0.127
[6]
  log2 fold change: -0.221
saracatinib
  log2 fold change: 0.249
alvocidib
  log2 fold change: -0.128
Tubastatin A
  log2 fold change: 0.079
[10]
  log2 fold change: -0.023
defactinib
  log2 fold change: 0.02
rucaparib
  log2 fold change: 0.168
[7]
  log2 fold change: 0.131
encorafenib
  log2 fold change: 0.212
[8]
  log2 fold change: -0.212

## BRD2 isoform 2 (UniProt P25440)
volasertib
  log2 fold change: 1.76 (active)
[9]
  log2 fold change: 0.104
[3]
  log2 fold change: 0.486
[4]
  log2 fold change: 0.115
rosiglitazone
  log2 fold change: 0.24
[5]
  log2 fold change: -0.132
[6]
  log2 fold change: 0.129
saracatinib
  log2 fold change: 0
sotrastaurin
  log2 fold change: -0.172
alvocidib
  log2 fold change: -0.111
Tubastatin A
  log2 fold change: -0.37
[10]
  log2 fold change: 0.146
defactinib
  log2 fold change: -0.125
[7]
  log2 fold change: 0.255
[8]
  log2 fold change: -0.074

## ABCA3 (UniProt Q99758)
[1]
  log2 fold change: -0.155
volasertib
  log2 fold change: -0.093
epoxomicin
  log2 fold change: 0
[9]
  log2 fold change: -0.035
[3]
  log2 fold change: 0.168
[4]
  log2 fold change: 0.108
rosiglitazone
  log2 fold change: -0.172
[5]
  log2 fold change: -0.013
[6]
  log2 fold change: -0.263
saracatinib
  log2 fold change: 0.009
sotrastaurin
  log2 fold change: 0.121
alvocidib
  log2 fold change: 0.047
Tubastatin A
  log2 fold change: -0.05
[10]
  log2 fold change: 0.065
defactinib
  log2 fold change: 0.108
rucaparib
  log2 fold change: 0.11
[7]
  log2 fold change: 0.011
encorafenib
  log2 fold change: 0.192
[8]
  log2 fold change: -0.039

## ARMC8 isoform 6 (UniProt Q8IUR7)
UniProt Q8IUR7, sequence (Q8IUR7 whole entry, looked up): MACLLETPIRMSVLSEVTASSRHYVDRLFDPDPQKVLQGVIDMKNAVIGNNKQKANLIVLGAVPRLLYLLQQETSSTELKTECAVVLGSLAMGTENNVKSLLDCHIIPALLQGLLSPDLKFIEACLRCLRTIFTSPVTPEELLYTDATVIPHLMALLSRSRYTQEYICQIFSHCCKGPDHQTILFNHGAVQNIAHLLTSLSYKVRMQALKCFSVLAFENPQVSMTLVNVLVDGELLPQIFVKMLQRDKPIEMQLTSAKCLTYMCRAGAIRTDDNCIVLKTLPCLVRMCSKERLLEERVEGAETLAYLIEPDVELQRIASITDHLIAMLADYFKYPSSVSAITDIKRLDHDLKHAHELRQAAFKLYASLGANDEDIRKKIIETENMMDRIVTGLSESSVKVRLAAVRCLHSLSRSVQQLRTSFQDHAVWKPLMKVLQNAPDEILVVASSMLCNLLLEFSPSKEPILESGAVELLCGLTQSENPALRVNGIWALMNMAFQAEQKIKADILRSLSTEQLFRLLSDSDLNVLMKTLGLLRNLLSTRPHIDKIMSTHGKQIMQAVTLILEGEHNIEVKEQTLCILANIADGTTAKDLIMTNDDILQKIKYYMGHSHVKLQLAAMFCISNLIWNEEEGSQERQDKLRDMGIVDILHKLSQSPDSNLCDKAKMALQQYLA
[2]
  log2 fold change: 0.048
[9]
  log2 fold change: -0.196
[4]
  log2 fold change: 0.016
rosiglitazone
  log2 fold change: -0.004
[10]
  log2 fold change: -0.088
defactinib
  log2 fold change: -0.114
[8]
  log2 fold change: 0.108
